The results in this text go back to ChEMBL document CHEMBL4513216, “Probing the Open Global Health Chemical Diversity Library for Multistage-Active Starting Points for Next-Generation Antimalarials” (ACS Infect Dis, 2020).

Out of some 69,000 compounds screened, about 8,600 (12%) showed an effect of 50% or more. What follows is part of a selection rich in strong results, with near analogues and random picks from the rest.

The test system of the assay is Plasmodium berghei. The assay can be described thus: Screen against P. berghei liver stage (PbLuc), transformed with Luciferase, at 10uM. The class given is functional, HepG2. Particulars: tested at 10 uM.
`CCc1n[nH]c(C2CN(C(=O)c3ccc4c(c3)COC4)CCO2)n1` (configuration not stated): the INHIBITION is on record as -59.4%.

For `Cc1ccc(OCCN2CCCC(c3cc(C(N)=O)[nH]n3)C2)cc1` (configuration not stated), the INHIBITION is 15.3%.

As for `CN(C)c1ncc(C2Nc3cc(Cl)ccc3C3=NCCCN32)cn1` (configuration not stated), the INHIBITION was 48.4%.

Turning to `CN1CCOC(C(=O)Nc2ccc3[nH]nnc3c2)C1` (configuration not stated), the INHIBITION is 59.7%.

Consider `CC(C)C(=O)NC(Cc1cc(N(C)C)nc(C2CC2)n1)c1ccccc1` (configuration not stated), for which the INHIBITION was 45.9%.

Consider `Cc1noc([C@H]2COC[C@H]3CN(C(=O)Cc4cccc(F)c4)C[C@H]32)n1`, for which the INHIBITION is given as 38.5%.

Take `O=C(Nc1nccs1)c1csc(NC2CCCC2)n1`: the INHIBITION was found to be 80.9%.

As for `Cc1nc(COc2ccc(OC3CCCCNC3=O)cc2)oc1C` (configuration not stated), the INHIBITION is recorded as 64.9%.

`Cc1cc2cccc(C(=O)N3CCOC4(CNCCOC4)C3)c2o1` (configuration not stated): the INHIBITION came out at 30.5%.

Turning to `Cc1cc(=O)[nH]c(-n2nc(C3CC3)cc2N)n1`, the INHIBITION amounted to 68.9%.

In the case of `CC(C)OCCCNC(=O)c1c(-n2cnnn2)sc2c1CCCC2`, the INHIBITION was 20.1%.

With `COCC(=O)N1C[C@@H](c2cc(O)nc(C)n2)[C@H](c2ccccc2F)C1`, the INHIBITION is recorded as 24.49%.

With `COC(=O)CN1CCSC(c2ccccc2)C1` (configuration not stated), the INHIBITION is 48.2%.

Turning to `Cc1cc(C)cc(NCCC(=O)NC2CCN(C(=O)C3CC3)CC2)c1`, the INHIBITION is reported as -18.3%.

With `CCn1nc(C)c(S(=O)(=O)Nc2ccccc2C(=O)OC)c1C`, the INHIBITION was found to be 29.7%.

As to `CCC(NC1CCN(C(=O)c2ccccc2)CC1)c1cccs1` (configuration not stated), the INHIBITION turned out to be 7.22%.

In the case of `CCN(CC)CC1CCN(Cc2ccn(C)c(=O)c2)CC1`, the INHIBITION worked out at -18%.

With `CC1CN(Cc2ccc(C#N)cc2F)CCN1Cc1nccn1C` (configuration not stated), the INHIBITION was 11.433%.

For `NCC(CO)Cc1ccc(OC(F)(F)F)cc1` (configuration not stated), the INHIBITION stood at 19%.

Consider `C[C@H]1CN(C(=O)c2cscn2)C[C@@]12CCN(c1ccsc1)C2=O`, for which the INHIBITION is 47.4%.

On to `Cc1noc(C)c1CSC1CCCN(c2cnn(C)c2)C1=O` (configuration not stated), for which the INHIBITION was -41.9%.

For `c1ccc(-n2ccc(CNCC3CCCN3c3cccnn3)n2)cc1` (configuration not stated), the INHIBITION is 16.9%.

Consider `CCC1=N[C@@]2(CC[C@@H]3CN(Cc4cccc(Cl)c4)C[C@@H]32)C(=O)N1C`, for which the INHIBITION is on record as 30.3%.

`CCn1ncc(CN2CCCC(n3c(=O)oc4ccccc43)C2)c1C` (configuration not stated): the INHIBITION is 4.7%.

Turning to `c1cc(CN2CCC(c3ccnc4nccn34)C2)ccn1` (configuration not stated), the INHIBITION worked out at 35.7%.

Regarding `Cc1ccc(CN(CCN(C)C)C(=O)Nc2ccc(C)c(C#N)c2)s1`, the INHIBITION was found to be 60%.

For `O=S(=O)(c1cccs1)N1CCN(Cc2nc(-c3ccco3)cs2)CC1`, the INHIBITION amounted to 57.1%.

With `Cc1csc2c(N3CCC(NCCCC4CCOC4)CC3)ncnc12` (configuration not stated), the INHIBITION stood at 55.8%.

Take `CCOc1cc(CN(C)CCCO)ccc1OC(F)F`: the INHIBITION is given as 31.4%.

Consider `CC(O)CNc1nc(-c2cccnc2)nc2c1CCC2` (configuration not stated), for which the INHIBITION was found to be -43%.

For the compound `CCC1=N[C@@]2(CC[C@@H]3CN(CC4CC4)C[C@@H]32)C(=O)N1C`, the INHIBITION worked out at 24.5%.

Regarding `Fc1cccc(CN2CCN(Cc3cscn3)CC2)c1`, the INHIBITION is on record as 36.7%.

Turning to `Cc1nc(NC(=O)CCN2C(=O)c3ccccc3NC2C(C)C)sc1C` (configuration not stated), the INHIBITION is on record as 28.7%.

Take `CC(Cn1cccn1)NC(=O)NCc1ccnc(OC2CCCC2)c1` (configuration not stated): the INHIBITION is reported as 23.5%.

`CSc1cc2c(cc1NC(=O)NCCn1ccnc1)OCCO2`: the INHIBITION was 64.6%.

For `O=C(NCc1ccco1)[C@@H]1CCO[C@@H]2CCN(C3CCOCC3)C[C@H]21`, the INHIBITION came to 11.3%.

As to `Cc1cnn(CC2CCCN2c2ncnc3ccsc23)c1` (configuration not stated), the INHIBITION turned out to be 47.7%.

`Cc1nnc2n1CC(CNc1ncnc3ccccc13)CC2` (configuration not stated): the INHIBITION was 22%.

With `c1ccc(COC[C@H]2CC[C@H]3[C@H](CCN3Cc3ccccn3)O2)nc1`, the INHIBITION was 50.9%.

Consider `Cc1[nH]ncc1CCCNC(=O)Nc1ccc(S(C)(=O)=O)nc1`, for which the INHIBITION is 22.6%.

In the case of `C/C=C(\C)CN1C[C@@H](NC(=O)c2ccc(O)c(Cl)c2)C[C@H]1C(=O)NCC`, the INHIBITION came out at 22.4%.

For `COc1ccc(CNC2CCC3(CCC(=O)N3)CC2)cc1` (configuration not stated), the INHIBITION is given as 19.8%.

As to `O=C(CCc1ccncc1)NCc1csc(Br)c1`, the INHIBITION is -6.14%.

Consider `Cc1ccc(C)c(CN2CCOC(c3noc(C)n3)C2)c1` (configuration not stated), for which the INHIBITION came out at 8.53%.

In the case of `Cc1ccc(S(=O)(=O)NC(=O)COc2cccc(C(N)=O)c2)s1`, the INHIBITION is given as 11.2%.

`CN(C)S(=O)(=O)N1C[C@H]2CCC[C@@]2(COCc2cccnc2)C1`: the INHIBITION is -136%.

Turning to `COCC1CC2(CCN(C(=O)c3ccc(C)nc3)CC2)CO1` (configuration not stated), the INHIBITION stood at -26.1%.

In the case of `O=C(Nc1ccc(F)cc1)N1CCC2(CCC(=O)N(C3CC3)C2)CC1`, the INHIBITION was 31.6%.

In the case of `Cc1nc(CN2C[C@@H]3CN(C(=O)C4(C#N)CC4)C[C@@H]3C2=O)cs1`, the INHIBITION worked out at -20.2%.

As for `COc1ccc(C)cc1NC(=O)Nc1cnc(N2CCOCC2)nc1`, the INHIBITION stood at 50.2%.

As for `COc1ccc(CN(C)c2nc3c(cnn3C)c(=O)[nH]2)c(OC)c1`, the INHIBITION was 73.8%.

As to `CC(C)c1noc(C(C)N2CCN(Cc3cccs3)CC2)n1` (configuration not stated), the INHIBITION stood at 15.5%.
